# Data taken from PubChem BioAssay (NCATS).
# Inconclusive results are not listed. The source made the active and inactive calls. Calls come from the whole dose curve; as a rule, active = well fitted curve in the direction sought with a large enough effect; inconclusive = small, poorly fitted or top-dose-only effect, or another doubt; inactive = no such curve, though single readings can be large; an effect the other way counts as inactive or inconclusive.
# How the values were obtained:
# [1] = Quantitative High-Throughput drug screen in 47 multiple myeloma cell lines against the NCATS MIPE library collection: KMM1_JCRB cell viability assay (AID 1918960); note: nearly all actives have a fitted effect of over 30% in size
# Outline: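 ATP readout (CellTiter-Glo), 48 h drug incubation, 37 °C/5% CO2, 500 cells per well; normalisation to DMSO (100%) and media-only (0%) controls.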
# [2] = Quantitative High-Throughput drug screen in 47 multiple myeloma cell lines against the NCATS MIPE library collection: JIM3_ECACC cell viability assay (AID 1918963; note: nearly all actives have a fitted effect of over 35% in size)
# Outline: (§1)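 Myeloma cell lines, 500 cells per well, exposed to MIPE 4.0 library compounds for 48 h at 37C, 5% CO2. Viability from ATP by CellTiter-Glo luminescence; normalised to DMSO (100%) and media-only (0%) wells.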
# [3] = Quantitative High-Throughput drug screen in 47 multiple myeloma cell lines against the NCATS MIPE library collection: JIM1_ECACC cell viability assay (AID 1918964)
# Outline: (§2)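 Inhibition of cell viability is measured here. Each line was plated at 500 cells per well, treated with MIPE 4.0 drugs, kept 48 hours at 37C, then assayed for ATP content by CellTiter-Glo luminescence.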
# [4] = Quantitative High-Throughput drug screen in 47 multiple myeloma cell lines against the NCATS MIPE library collection: INA6_PLB cell viability assay (AID 1918965; note: nearly all actives have a fitted effect of over 55% in size)
# Outline: as §1
# [5] = Quantitative High-Throughput drug screen in 47 multiple myeloma cell lines against the NCATS MIPE library collection: JJN3_DSMZ cell viability assay (AID 1918966; note: nearly all actives have a fitted effect of over 50% in size)
# Outline: as §2
# [6] = Quantitative High-Throughput drug screen in 47 multiple myeloma cell lines against the NCATS MIPE library collection: H1112_PLB cell viability assay (AID 1918967; note: nearly all actives have a fitted effect of over 30% in size)
# Outline: as §2
# [7] = Quantitative High-Throughput drug screen in 47 multiple myeloma cell lines against the NCATS MIPE library collection: Karpas25_ECACC cell viability assay (AID 1918968; note: nearly all actives have a fitted effect of over 35% in size)
# Outline: as §2
# [8] = Quantitative High-Throughput drug screen in 47 multiple myeloma cell lines against the NCATS MIPE library collection: KMS27_JCRB cell viability assay (AID 1918970); details: KMS27 myeloma cells, CellTiter-Glo ATP viability, 48 h; viability (% of DMSO): at 45.8 µM (top of the series); note: nearly all actives have a fitted effect of over 30% in size
# Outline: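 KMS27_JCRB myeloma cells, 500 per well, exposed 48 h at 37 C, 5% CO2 to MIPE 4.0 compounds. Viability from ATP by CellTiter-Glo luminescence, normalized to DMSO (100%) and medium-only (0%) wells.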
# [9] = Quantitative High-Throughput drug screen in 47 multiple myeloma cell lines against the NCATS MIPE library collection: KMS12BM_JCRB cell viability assay (AID 1918971); note: nearly all actives have a fitted effect of over 35% in size
# Outline: as §1
# [10] = Quantitative High-Throughput drug screen in 47 multiple myeloma cell lines against the NCATS MIPE library collection: KMS20_JCRB cell viability assay (AID 1918973); note: nearly all actives have a fitted effect of over 45% in size
# Outline: as §2
# [11] = Quantitative High-Throughput drug screen in 47 multiple myeloma cell lines against the NCATS MIPE library collection: NCIH929_DSMZ cell viability assay (AID 1918978); note: nearly all actives have a fitted effect of over 35% in size
# Outline: (§3)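 500 cells/well per myeloma line exposed to pinned MIPE 4.0 compounds for 48 h at 37 °C, 5% CO2. Viability read as ATP by CellTiter-Glo luminescence, normalised to DMSO-only (100%) and media-only (0%) wells.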
# [12] = Quantitative High-Throughput drug screen in 47 multiple myeloma cell lines against the NCATS MIPE library collection: OCIMY1_PLB cell viability assay (AID 1918979); note: nearly all actives have a fitted effect of over 35% in size
# Outline: as §3
# [13] = Quantitative High-Throughput drug screen in 47 multiple myeloma cell lines against the NCATS MIPE library collection: MM1S_ATCC cell viability assay (AID 1918980); note: nearly all actives have a fitted effect of over 45% in size
# Outline: as §3
# [14] = Quantitative High-Throughput drug screen in 47 multiple myeloma cell lines against the NCATS MIPE library collection: KMS12PE_JCRB cell viability assay (AID 1918972); note: nearly all actives have a fitted effect of over 30% in size
# Outline: as §1
# [15] = Quantitative High-Throughput drug screen in 47 multiple myeloma cell lines against the NCATS MIPE library collection: KMS26_JCRB cell viability assay (AID 1918975); note: nearly all actives have a fitted effect of over 45% in size
# Outline: as §1
# [16] = Quantitative High-Throughput drug screen in 47 multiple myeloma cell lines against the NCATS MIPE library collection: MMM1_PLB cell viability assay (AID 1918976); note: nearly all actives have a fitted effect of over 35% in size
# Outline: as §3
# [17] = Quantitative High-Throughput drug screen in 47 multiple myeloma cell lines against the NCATS MIPE library collection: MOLP8_DSMZ cell viability assay (AID 1918977); note: nearly all actives have a fitted effect of over 45% in size
# Outline: as §3
# [18] = Quantitative High-Throughput drug screen in 47 multiple myeloma cell lines against the NCATS MIPE library collection: KHM11_PLB cell viability assay (AID 1918962); note: nearly all actives have a fitted effect of over 35% in size
# Outline: as §1
# [19] = Quantitative High-Throughput drug screen in 47 multiple myeloma cell lines against the NCATS MIPE library collection: KMS21BM_JCRB cell viability assay (AID 1918974); details: ATP luminescence, 48 h; viability: at 45.8 µM (top of the series)
# Outline: as §2
# Potency is the fitted concentration of half-maximal effect.
SMILES,Potency [1],Potency [2],Potency [3],Potency [4],Potency [5],Potency [6],Potency [7],Potency [8],Potency [9],Potency [10],Potency [11],Potency [12],Potency [13],Potency [14],Potency [15],Potency [16],Potency [17],Potency [18],Potency [19]
CNC(=O)c1cc(COc2nnc(Nc3ccc(Cl)cc3)c3ccoc23)ccn1,9.35 µM (active),inactive,inactive,13.2 µM (active),29.6 µM (active),inactive,inactive,inactive,26.4 µM (active),inactive,inactive,23.5 µM (active),inactive,,,,,,
CC(C)=CCCC(C)=CCCC(C)=CCCC(C)=CCCC(C)=CCCC(C)=CCCC(C)=CCCC(C)=CCCC(C)=CCO,inactive,inactive,inactive,inactive,,inactive,inactive,inactive,inactive,,inactive,inactive,inactive,inactive,inactive,inactive,,,
COc1cc([C@H]2Oc3cc([C@H]4Oc5cc(O)cc(O)c5C(=O)[C@H]4O)ccc3O[C@H]2CO)ccc1O,inactive,16.6 µM (active),inactive,13.2 µM (active),9.35 µM (active),,,inactive,10.5 µM (active),,23.5 µM (active),20.9 µM (active),9.35 µM (active),inactive,16.6 µM (active),7.43 µM (active),,,
O=C(C=Cc1ccc(O)cc1)c1ccc(O)cc1O,16.6 µM (active),20.9 µM (active),4.69 µM (active),3.32 µM (active),14.8 µM (active),,23.5 µM (active),,20.9 µM (active),,16.6 µM (active),,23.5 µM (active),14.8 µM (active),23.5 µM (active),5.9 µM (active),14.8 µM (active),,
COc1ccc(-c2cc(=O)c3c(O)cc(O[C@@H]4O[C@H](CO[C@@H]5O[C@@H](C)[C@H](O)[C@@H](O)[C@@H]5O)[C@@H](O)[C@H](O)[C@@H]4O)cc3o2)cc1O,inactive,16.6 µM (active),inactive,26.4 µM (active),,13.2 µM (active),11.8 µM (active),inactive,,,9.35 µM (active),inactive,18.7 µM (active),inactive,20.9 µM (active),,inactive,,
CCC(=O)NCC[C@@H]1CCc2ccc3c(c21)CCO3,inactive,13.2 µM (active),,,,,13.2 µM (active),inactive,inactive,,,,1.48 µM (active),inactive,6.62 µM (active),0.59 µM (active),,13.2 µM (active),
C=C1[C@H](n2cnc3c(=O)[nH]c(N)nc32)C[C@H](O)[C@H]1CO,18.7 µM (active),,,11.8 µM (active),inactive,11.8 µM (active),,,0.418 µM (active),,20.9 µM (active),inactive,14.8 µM (active),,inactive,3.72 µM (active),,4.69 µM (active),1.32 µM (active)
N#CC(c1ccc(Cl)cc1)c1c(Cl)cc(-n2ncc(=O)[nH]c2=O)cc1Cl (configuration not stated),5.9 µM (active),,20.9 µM (active),23.5 µM (active),16.6 µM (active),20.9 µM (active),8.33 µM (active),,20.9 µM (active),3.72 µM (active),18.7 µM (active),inactive,20.9 µM (active),,inactive,,inactive,0.372 µM (active),0.235 µM (active)
COc1cc2ncn(-c3cc(OCc4ccccc4S(C)(=O)=O)c(C#N)s3)c2cc1OC,inactive,inactive,,,,3.72 µM (active),,,,,4.69 µM (active),inactive,20.9 µM (active),inactive,inactive,5.9 µM (active),,inactive,
NC(=O)c1ccc(N(C(N)=O)c2c(F)cccc2F)nc1-c1ccc(F)cc1F,inactive,11.8 µM (active),inactive,18.7 µM (active),,5.26 µM (active),7.43 µM (active),inactive,,,5.26 µM (active),,,,,inactive,,,
Cc1ccc2c(c1)C(=O)[C@]1(O)CCN(c3ccccc3)C1=N2,inactive,,inactive,,11.8 µM (active),,,,,,inactive,,,,,inactive,,inactive,
O=C(NC[C@H](O)CO)c1ccncc1Nc1ccc(I)cc1F,6.62 µM (active),14.8 µM (active),2.35 µM (active),5.9 µM (active),,13.2 µM (active),6.62 µM (active),1.48 µM (active),,0.0526 µM (active),8.33 µM (active),0.0935 µM (active),18.7 µM (active),14.8 µM (active),,inactive,,,
CCCCC(C=O)NC(=O)C(CC(C)C)NC(=O)OCc1ccccc1 (configuration not stated),inactive,,,16.6 µM (active),,inactive,,,20.9 µM (active),,20.9 µM (active),,,,,6.62 µM (active),,inactive,
CN(C)c1ccc(-c2nc3ncc(Cl)c(N4CCN(CC(=O)Nc5nccs5)CC4)c3[nH]2)cc1,inactive,3.32 µM (active),inactive,2.64 µM (active),18.7 µM (active),,2.64 µM (active),,4.18 µM (active),,inactive,,,,,9.35 µM (active),,,
